Laboratory results from PubChem BioAssay (EPA / NIEHS).
Activity calls are given as the source filed them. The calls were made as follows: active = hit-call score of the fitted dose curve at least 0.9, where 1 is the maximum; inactive = score below 0.9.

Legend:
[1] = read-out: catalase (CAT), CAT (gene 847); assay: LTEA_HepaRG_CAT: Life Technologies and Expression Analysis (LTEA) Assay for catalase (CAT) using HepaRG (AID 2283452); details: mRNA level, 48 h; actives raise or lower the signal;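 as to AC50: TaqMan qRT-PCR signal normalized to ACTB GAPDH and POLR2A housekeeping genes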
Summary of the method: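 Expression of CAT was quantified by TaqMan qRT-PCR with ACTB/GAPDH/POLR2A normalization after 48 h chemical exposure of HepaRG. Eight-point half-log series, top 100 uM, in 0.5% DMSO; gain or loss fitted against vehicle.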

[2] = read-out: Cytochrome P450 (CYP1A1), CYP1A1 (gene 1543); assay: LTEA_HepaRG_CYP1A1: Life Technologies and Expression Analysis (LTEA) Assay for Cytochrome P450 (CYP1A1) using HepaRG (AID 2283454); details: mRNA level, 48 h; actives raise or lower the signal
Summary of the method: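 Using HepaRG cultures with 0.5% DMSO as vehicle, eight-concentration exposures (max 100 uM) lasted 48 h. Transcript levels were measured by TaqMan qRT-PCR and normalized to ACTB, GAPDH and POLR2A.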

[3] = read-out: CFLAR gene, CFLAR (gene 8837); assay: LTEA_HepaRG_CFLAR: Life Technologies and Expression Analysis (LTEA) Assay for CFLAR gene using HepaRG (AID 2283455); details: mRNA level, 48 h; actives raise or lower the signal
Summary of the method: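 HepaRG, 48 h exposure, 8-pt conc-response (100 uM top, half-log), 0.5% DMSO vehicle, duplicates. CFLAR expression by qRT-PCR; ACTB/GAPDH/POLR2A normalization; gain or loss fit vs DMSO baseline.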

[4] = read-out: Forkhead box O1 (FOXO1), FOXO1 (gene 2308); assay: LTEA_HepaRG_FOXO1: Life Technologies and Expression Analysis (LTEA) Assay for Forkhead box O1 (FOXO1) using HepaRG (AID 2283456); details: mRNA level, 48 h; actives raise or lower the signal
Summary of the method: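 Readout is FOXO1 transcript level by multiplexed qRT-PCR against three housekeeping genes, curve-fitted in both directions relative to 0.5% DMSO vehicle. Human HepaRG cultures received chemicals for 48 h, up to 100 uM in half-log steps.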

[5] = read-out: growth arrest and DNA damage 45 (GADD45A), GADD45A (gene 1647); assay: LTEA_HepaRG_GADD45A: Life Technologies and Expression Analysis (LTEA) Assay for growth arrest and DNA damage 45 (GADD45A) using HepaRG (AID 2283458); details: mRNA level, 48 h; actives raise or lower the signal
Summary of the method: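 Human HepaRG liver cells are treated in duplicate for 48 h with chemicals in 0.5% DMSO, highest concentration 100 uM. Expression is read by qRT-PCR and analyzed in both directions against vehicle.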

[6] = read-out: Forkhead box O3 (FOXO3), FOXO3 (gene 2309); assay: LTEA_HepaRG_FOXO3: Life Technologies and Expression Analysis (LTEA) Assay for Forkhead box O3 (FOXO3) using HepaRG (AID 2283459); details: mRNA level, 48 h; actives raise or lower the signal
Summary of the method: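 HepaRG, 48 h post-dose; 8 conc., half-log from 100 uM, 0.5% DMSO, duplicates; serum-free induction medium. Readout: FOXO3 mRNA, TaqMan qRT-PCR, housekeeping-normalized. Bidirectional curve fit vs DMSO baseline.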

[7] = read-out: ABC Transporter (ABCB1), ABCB1 (gene 5243); assay: LTEA_HepaRG_ABCB1: Life Technologies and Expression Analysis (LTEA) Assay for ABC Transporter (ABCB1) using HepaRG (AID 2283460); details: mRNA level, 48 h; actives raise or lower the signal
Summary of the method: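 Expression of ABCB1 was quantified by qRT-PCR against three housekeeping genes after human HepaRG cultures received test chemicals for 48 hours. Concentrations spanned eight half-log steps topping at 100 uM in 0.5% DMSO; gain or loss of signal was fitted relative to vehicle.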

[8] = read-out: growth arrest and DNA damage 45 (GADD45B), GADD45B (gene 4616); assay: LTEA_HepaRG_GADD45B: Life Technologies and Expression Analysis (LTEA) Assay for growth arrest and DNA damage 45 (GADD45B) using HepaRG (AID 2283461); details: mRNA level, 48 h; actives raise or lower the signal
Summary of the method: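 Human HepaRG monolayers receive chemicals for 48 h at eight half-log concentrations, highest 100 uM, in 0.5% DMSO. Expression is measured by TaqMan qRT-PCR and normalized to ACTB, GAPDH and POLR2A.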

[9] = read-out: ABC Transporter (ABCC3), ABCC3 (gene 8714); assay: LTEA_HepaRG_ABCC3: Life Technologies and Expression Analysis (LTEA) Assay for ABC Transporter (ABCC3) using HepaRG (AID 2283462); details: mRNA level, 48 h; actives raise or lower the signal
Summary of the method: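 Transcriptional change of ABCC3 in HepaRG after 48 h treatment, determined by qRT-PCR normalized to endogenous controls. Concentrations spanned eight half-log steps to 100 uM in 0.5% DMSO.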

[10] = CEETOX_H295R_TESTO: CeeTox H295R High-throughput Steroidogenesis Assay for Testosterone (TESTO) (AID 2283457); details: actives raise or lower the signal;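 as to AC50: cells exposed to chemicals for 48 h before medium collection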
Summary of the method: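 Steroidogenesis in H295R cells following OECD 456 with minor changes; 48 h exposure. Medium testosterone by HPLC-MS/MS, DMSO as baseline, with MTT viability run in parallel.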

CC(C)O.CC(C)O.OCCN(CCO)CCO.OCCN(CCO)CCO.[Ti]
outcome [1]: inactive
outcome [2]: inactive
outcome [3]: inactive
outcome [4]: inactive
outcome [5]: inactive
outcome [6]: inactive
outcome [7]: inactive
outcome [8]: inactive
outcome [9]: inactive

N#Cc1cccnc1
outcome [1]: inactive
outcome [2]: inactive
outcome [3]: inactive
outcome [4]: inactive
outcome [5]: inactive
outcome [6]: inactive
outcome [7]: inactive
outcome [8]: inactive
outcome [9]: inactive

CN(C)C(=S)S
outcome [1]: inactive
AC50 [2]: 64.4 µM (active)
outcome [3]: inactive
outcome [4]: inactive
outcome [5]: inactive
outcome [6]: inactive
outcome [7]: inactive
outcome [8]: inactive
outcome [9]: inactive

Clc1cccc(Cl)c1Cl
outcome [1]: inactive
AC50 [2]: 50 µM (active)
outcome [3]: inactive
outcome [4]: inactive
outcome [5]: inactive
outcome [6]: inactive
outcome [7]: inactive
outcome [8]: inactive
outcome [9]: inactive

COc1ccccc1N
outcome [1]: inactive
AC50 [2]: 68.2 µM (active)
outcome [3]: inactive
outcome [4]: inactive
outcome [5]: inactive
outcome [6]: inactive
outcome [7]: inactive
outcome [8]: inactive
outcome [9]: inactive

O=S1OC[C@@H]2[C@H](CO1)[C@]1(Cl)C(Cl)=C(Cl)[C@@]2(Cl)C1(Cl)Cl (some centres not stated)
AC50 [10]: 50 µM (active)

Clc1cccc(Cl)c1
outcome [1]: inactive
AC50 [2]: 78.1 µM (active)
outcome [3]: inactive
outcome [4]: inactive
outcome [5]: inactive
outcome [6]: inactive
outcome [7]: inactive
outcome [8]: inactive
outcome [9]: inactive

Cc1cc(C)cc(C)c1
outcome [1]: inactive
outcome [2]: inactive
outcome [3]: inactive
outcome [4]: inactive
outcome [5]: inactive
outcome [6]: inactive
outcome [7]: inactive
outcome [8]: inactive
outcome [9]: inactive

OCCN(CCO)CCO
outcome [1]: inactive
AC50 [2]: 73.2 µM (active)
outcome [3]: inactive
outcome [4]: inactive
outcome [5]: inactive
outcome [6]: inactive
outcome [7]: inactive
outcome [8]: inactive
outcome [9]: inactive

Oc1c(Cl)cc(Cl)cc1Cl
outcome [1]: inactive
outcome [3]: inactive
outcome [4]: inactive
outcome [5]: inactive
outcome [6]: inactive
outcome [8]: inactive
outcome [9]: inactive

Cc1ccccc1OP(=O)(Oc1ccccc1C)Oc1ccccc1C
outcome [10]: inactive

Oc1cc(Cl)c(Cl)cc1Cl
outcome [1]: inactive
AC50 [2]: 80.5 µM (active)
outcome [3]: inactive
outcome [4]: inactive
outcome [5]: inactive
outcome [7]: inactive
outcome [8]: inactive
outcome [9]: inactive

Cc1cc(C(C)(C)c2ccc(O)c(C)c2)ccc1O
AC50 [10]: 5 µM (active)

O=C(N[C@H]1CN2CCC1CC2)c1ccc2c(c1)OCCO2
outcome [1]: inactive
outcome [2]: inactive
outcome [3]: inactive
outcome [4]: inactive
outcome [5]: inactive
outcome [6]: inactive
outcome [7]: inactive
outcome [8]: inactive
outcome [9]: inactive

OC(Cc1ccccc1Cl)(Cn1[nH]cnc1=S)C1(Cl)CC1 (configuration not stated)
outcome [10]: inactive

CCCCCCCCCCCCc1cccc(S(=O)(=O)O)c1
outcome [1]: inactive
AC50 [2]: 51.6 µM (active)
outcome [3]: inactive
AC50 [4]: 16.1 µM (active)
outcome [5]: inactive
AC50 [6]: 45 µM (active)
outcome [7]: inactive
outcome [8]: inactive
outcome [9]: inactive

CC(C)(C)c1ccccc1O
outcome [1]: inactive
AC50 [2]: 50 µM (active)
outcome [3]: inactive
outcome [4]: inactive
outcome [5]: inactive
outcome [6]: inactive
outcome [7]: inactive
outcome [8]: inactive
outcome [9]: inactive

O=C(O)C1(c2ccc3c(c2)OC[C@H](Cc2ccc(-c4ccccc4)cc2)[C@H]3O)CCCC1
AC50 [1]: 82 µM (active)
AC50 [2]: 23.3 µM (active)
outcome [3]: inactive
AC50 [4]: 50 µM (active)
outcome [5]: inactive
outcome [6]: inactive
outcome [7]: inactive
AC50 [8]: 86.9 µM (active)
AC50 [9]: 75.7 µM (active)
